# Screening results from PubChem.
# Compounds with a hit are over-represented: about 18% of the library has one in this group of screens.
# PLK1 PBD inh: qHTS for Inhibitors of PLK1-PDB (polo-like kinase 1 - polo-box domain): Primary Screen; Serine/threonine-protein kinase PLK1 (Homo sapiens), P53350; Plk1 PBD binding of FITC phosphopeptide, fluorescence polarization; Potency, µM, most hits filed as inhibitors; 2.8% of 360,000 active; note: series mostly up to about 57 µM; nearly all actives have a fitted effect of over 65% in size
# DT40 TDP1 CPT: qHTS for Inhibitors of human tyrosyl-DNA phosphodiesterase 1 (TDP1): qHTS in cells in presence of CPT. chicken DT40 Tdp1-/-;hTDP1 cells + 20 nM CPT, ATP luminescence, 48 h. Potency, µM (series often up to 46.2 µM), most hits filed as inhibitors. 12% of 420,000 active; note: nearly all actives have a fitted effect of over 55% in size
#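 Chicken DT40 Tdp1-/- cells complemented with human TDP1, 400 cells/well, exposed to compounds plus 20 nM camptothecin for at least 48 h at 37 C; viability read as ATP content by CellTiter-Glo luminescence.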
# VDR inhibitor: Inhibitors of the vitamin D receptor (VDR): qHTS; VDR-SRC2-3 peptide fluorescence polarization, 2 h; Potency, µM, hits mostly inhibitors; 0.93% of 400,000 active; AID 504847, 2011
# Target sequence (P11473 whole entry, looked up): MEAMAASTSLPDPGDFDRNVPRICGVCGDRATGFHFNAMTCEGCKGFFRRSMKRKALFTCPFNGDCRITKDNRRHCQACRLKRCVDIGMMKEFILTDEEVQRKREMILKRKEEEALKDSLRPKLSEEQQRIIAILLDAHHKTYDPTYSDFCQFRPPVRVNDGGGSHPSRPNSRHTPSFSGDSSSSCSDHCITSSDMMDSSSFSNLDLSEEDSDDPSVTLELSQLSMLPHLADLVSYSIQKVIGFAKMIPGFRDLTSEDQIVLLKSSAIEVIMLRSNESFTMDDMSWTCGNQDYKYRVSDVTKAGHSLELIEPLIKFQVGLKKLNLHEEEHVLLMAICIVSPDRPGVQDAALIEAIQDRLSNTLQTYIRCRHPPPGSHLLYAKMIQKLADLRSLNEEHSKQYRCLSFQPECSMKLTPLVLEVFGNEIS
#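 Two reagent solutions held at 4 deg C in the dark were dispensed, compounds pinned at 23 nl, and the mixture incubated 2 h at room temperature. Read-out: fluorescence polarization of VDR–SRC2-3 peptide binding.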
# TDP1 block: qHTS Assay for Inhibitors of Tyrosyl-DNA Phosphodiesterase (TDP1); Tyrosyl-DNA phosphodiesterase 1 (Homo sapiens), Q9NUW8; recombinant TDP1, AlphaScreen DNA substrate cleavage; Potency, µM (top dose mostly 130 µM), most hits filed as inhibitors; 0.28% of 350,000 active; note: nearly all actives have a fitted effect of over 40% in size
#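 Compounds were preincubated with Tdp1 (1 nM final) for 15 min at room temperature before substrate (15 nM final) started a 5 min reaction; beads (10 ug/ml final) were then added for 10 min before AlphaScreen detection.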
# GCN5L2 inh: qHTS Assay for Inhibitors of GCN5L2; Histone acetyltransferase KAT2A (Homo sapiens), Q92830; GCN5L2 HAT assay, ThioGlo1 CoA-SH fluorescence; Potency, µM (doses to about 58.9 µM), most hits filed as inhibitors; 0.21% of 390,000 active; AID 504327, 2011
#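 Compounds, pin-transferred from DMSO stocks, meet 20nM GCN5L2 for 15 min before the reaction begins with H3(1-25) peptide (75uM) and acetyl-CoA (70uM). Thiol-reactive ThioGlo1 reports CoA release over 20 min at room temperature.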
# TDP1 cell noCPT: qHTS for Inhibitors of human tyrosyl-DNA phosphodiesterase 1 (TDP1): qHTS in cells in absence of CPT | DT40 Tdp1-/- hTDP1 cells, no CPT, ATP luminescence, 48 h | Potency, µM (doses to about 46.2 µM), usual class: inhibitors | 15% of 420,000 active; note: nearly all actives have a fitted effect of over 55% in size
#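 Readout: luminescence from CellTiter-Glo after 30 min in the dark at RT. Cells: DT40 Tdp1-/- with stable hTDP1, 400/well. Exposure: compounds alone, ≥48 hr, 37 °C.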
# A number is an active result; - = inactive; ? = inconclusive; . = no result given; [ ] = another dose, or the depositor's remark. Calls come from the whole dose curve; as a rule, active = well fitted curve in the direction sought with a large enough effect; inconclusive = small, poorly fitted or top-dose-only effect, or another doubt; inactive = no such curve, though single readings can be large; an effect the other way counts as inactive or inconclusive.
SMILES,PLK1 PBD inh,DT40 TDP1 CPT,VDR inhibitor,TDP1 block,GCN5L2 inh,TDP1 cell noCPT
O=C(NC(=S)Nc1nc2c(s1)CCCC2)c1ccccc1,-,?,-,-,-,29µM
CCn1c(-c2ccccc2F)nc2cc(NC(C)=O)cc(C(=O)N(C)Cc3ccccn3)c21,.,-[9.04 µM],.,.,.,-
Cc1cc(C)nc(N/C=C(\C#N)C(=O)c2cccc(CSc3ccccc3)c2)n1,.,?,.,.,.,-
O=C1CCC2CN3CCc4c([nH]c5ccccc45)C3CC2C1 (stereo not given),-,?,.,.,.,21µM
CCOc1cc(NC(=O)c2ccccn2)c(OCC)cc1NC(=O)c1ccccc1,-,?,-,-,-,21µM
C#CCN1C(=O)C(O)(CC(=O)c2ccc3c(c2)OCCO3)c2ccccc21 (stereo not given),-,?,-,-,-,23µM
CC1C(c2ccccc2)N(C)C(c2ccccc2)C(C)C1(O)C#Cc1ccccc1 (stereo not given),-,9.2µM,-,-,?,10µM
CC(C)CCNC(=O)C(c1ccc(O)cc1)N(C(=O)C1COc2ccccc2O1)c1cccc(O)c1 (stereo not given),19µM,?,-,-,-,21µM
O=S(=O)(Nc1ncccn1)c1ccc(NC(=S)NCc2cccnc2)cc1,-,-,-,-,-,-
O=C(NCCO)c1ccc(-c2cnc3cccnn23)cc1,-,?,.,.,.,-
Cc1ccc(CNC(=O)c2oc3ccc(S(=O)(=O)N4CCOCC4)cc3c2C)cc1,-,-,-,-,-,?
Cc1nn(C)c(C)c1S(=O)(=O)N(CC(=O)N1CCc2ccccc2C1)c1ccc(C(C)C)cc1,-,?,-,-,-,?
OCCNCC(O)CN1c2ccccc2Sc2ccccc21 (stereo not given),-,?,-,.,-,?
O=C(Nc1ccnc(-c2cccnc2)n1)c1cccs1,-,?,-,-,-,-
CN(C)S(=O)(=O)c1cccc(NC(=O)c2ccccc2OCc2ccc(F)cc2)c1,-,15µM,-,.,-,?
CCCNC(=O)C1(CC2CC(c3ccccc3)=NO2)CCN(C(=O)CCCCCBr)CC1 (stereo not given),-,-,-,.,.,-
COc1ccc(CCNC(=O)c2ccc(N(C)S(=O)(=O)c3ccc(C)cc3)cc2)cc1OC,-,21µM,-,-,-,21µM
CCc1nn2c(=O)c(S(=O)(=O)Nc3ccc(C)c(C)c3)c(C)nc2s1,.,?,-,-,-,23µM
Cc1cccc(NC(=S)N2CCC(NC(=O)c3ccco3)CC2)c1,-,-,-,-,-,-
CN(Cc1ccc(F)cc1)S(=O)(=O)c1nnc(NC(=O)c2ccccc2)s1,-,-,-,-,-,?
CNC(=O)c1c(NC(=O)c2ccc(S(=O)(=O)N3CCCCC3C)cc2)sc2c1CCC2 (stereo not given),.,13µM,-,-,-,15µM
O=C(O)c1ccc(C(=O)O)c(C(=O)c2ccccc2)c1,-,-,-,-,-,-
COc1cc(-c2cc(C)c3c(OC)ccc(OC)c3n2)cc2c1OCCN(C(=O)CCn1ccc(C)n1)C2,.,-[9.04 µM],.,.,.,?
CC(C)C[C@H]1CNC(=S)N1CC1CCCN1C[C@H](Cc1ccc(O)cc1)N1C[C@H](Cc2ccccc2)N(CC2CCCCC2)C1=S (stereo not given in full),-,5.8µM,-,.,.,5.8µM
C=CCOc1ccc(C2OC34CCCCC3C(C#N)(C#N)C2(C#N)C(=N)O4)cc1 (stereo not given),-,13µM,-,-,-,6.5µM
SMILES,PLK1 PBD inh,DT40 TDP1 CPT,VDR inhibitor,TDP1 block,GCN5L2 inh,TDP1 cell noCPT
CC(c1nccs1)N(C)C(=O)CCc1nnc(Cc2c[nH]c3ccccc23)o1 (stereo not given),-,-,-,-,-,-
CCC(C(=O)O)n1ccc2cc(S(=O)(=O)N3CCCCC3)ccc21 (stereo not given),.,-,-,-,-,-
CC(=O)Nc1cc(-c2ccc(N3CCN(C)CC3)cc2)cn2c(-c3ccc(F)c(Cl)c3)cnc12,-,18.4µM,.,.,.,?
N=c1c(S(=O)(=O)c2ccc(Cl)cc2)cc2c(=O)n3ccccc3nc2n1C1CCCC1,-,?,-,-,-,?
COc1cc(C(=O)NCCOc2cc(C)cc(C)c2)cc(OC)c1OC,-,4.1µM,-,.,-,2.9µM
O=C(Nc1nnc(S(=O)(=O)N2CCCCC2)s1)c1cccc(Br)c1,-,23µM,-,.,-,15µM
CC(C)CNC(=O)c1ccc(C2SCC(=O)N2Cc2ccccc2)cc1 (stereo not given),24µM,?,79µM,-,-,16µM
CCCC(C)NC(=S)Nc1cc(C)cc(C)c1 (stereo not given),-,-,-,-,-,-
COC(=O)c1ccccc1NC(=O)c1cc2c(s1)-c1ccccc1OC2,.,16µM,-,-,-,?
COc1cccc(CNC(=O)C2CCC(CNS(=O)(=O)c3ccc(Br)s3)CC2)c1 (stereo not given),.,23µM,-,-,-,?
Cc1ccc2nc(N(CCN(C)C)C(=O)C3CCN(S(=O)(=O)c4cccs4)CC3)sc2c1,-,-,.,.,.,-
O=C(CCN1CCOCC1)c1ccc(N2CCCCC2)cc1,-,1.6µM,?,-,-,4.1µM
COc1ccc(C)cc1S(=O)(=O)N1CCOCC1,19µM,?,-,-,-,?
Cc1ccc(NC(=O)c2ccc(CNS(=O)(=O)c3ccc4c(c3)C(C)(C)C(=O)N4C)cc2)cc1F,.,16µM,-,-,-,15µM
COc1cc(/C=C2/NC(=O)N(CC(=O)Nc3ccc(C)cc3)C2=O)ccc1Oc1ccc([N+](=O)[O-])cn1,-,?,-,-,-,-
COC(=O)c1c(-c2ccncc2)csc1NC(=O)c1ccoc1C,-,-,-,-,-,-
Fc1cccc(Cl)c1Cn1nnc2c(NCc3ccccn3)ncnc21,-,?,-,-,-,-
CCc1nc(C)cn1S(=O)(=O)c1cc(C)c(OC)cc1C,-,-,-,-,-,?
COc1ccc(-c2nc3ccccc3o2)cc1NC(=O)COc1c(C)cc(Cl)cc1Cl,.,2.9µM,-,.,-,5.2µM
Cc1cccc(OCC(=O)Nc2ccc(-c3nc4cc(C)ccc4o3)c(O)c2)c1,.,15µM,-,-[12.3 µM],-,?
COc1ccc(/C=C2/Sc3ccc(C(=O)N4CCc5ccccc5C4)cc3NC2=O)cc1,-,-,-,-,-,-
COc1ccc(Br)cc1CNC(=O)CN1C(=O)c2cccnc2Oc2ccc(C)cc21,.,?,-,-,-,12µM
